Shown are actives, neighbours in structure and some others; about 2% of the full set was active somewhere.
E-sel TNF inh: blocks E-selectin expression induced by TNF alpha. HUVEC TNFa-induced E-selectin immunofluorescence, high content. inhibition, % at 2 µM. 120,000 tested, 0.71% active;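 active = inhibition above the batch mean plus 3 SD, and confirmed as a hit on visual image review, cut at about 43% in these data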;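 also: 0% = TNF-stimulated DMSO wells and 100% = unstimulated control wells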
VCAM1 TNFa inh: reduces TNF alpha induced VCAM1 expression in HUVEC | AID 802 | HUVEC TNFa-induced VCAM-1 immunofluorescence, high-content imaging | inhibition, % at 2 µM | 95,000 tested, 0.48% active;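 active = inhibition above the batch mean plus 3 SD, with images confirmed as a hit by eye, cut at about 37% in these data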;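 also: 0% = TNF-stimulated DMSO wells and 100% = unstimulated control wells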
PLAP act: activates human placental alkaline phosphatase; P05187; purified PLAP enzyme, luminescent substrate read-out; active compounds read high; activation fold at 20 µM; 96,000 tested, 1.2% active; AID 696; in the data active = activation fold above about 2
cytoskel mod: modifiers of cytoskeleton assembly; HUVEC TNFa F-actin phalloidin imaging, high content; inhibition, % at 2 µM; 91,000 tested, 0.18% active; AID 836;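 active = inhibition above the batch mean plus 3 SD and confirmed as a hit by visual image inspection, cut at about 30% in these data, passing the limit was not always enough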
TNFa cytotox: HUVEC cytotoxicity counter-screen, TNF alpha stimulated. cell count reduction, % at 2 µM. HUVEC TNFalpha-stimulated, Hoechst cell count, imaging. 93,000 tested, 0.17% active;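 active = cell count reduction exceeding the screen mean by over 5 SD, scaled to untreated wells per plate, cut at about 78% in these data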;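 also: cells counted after 24 h of TNF alpha exposure following the 1 h pretreatment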
Numbers without * were called inactive; ? = inconclusive; . = no result given.

SMILES	E-sel TNF inh	VCAM1 TNFa inh	PLAP act	cytoskel mod	TNFa cytotox
CC(C)c1nc2ccc(NC(=O)C3CCCCC3)cc2[nH]1	.	2	.	-14	-7
CC1=NN(C(=O)c2cccc(Cn3nc(C)c([N+](=O)[O-])c3C)c2)C(O)(C(F)(F)F)C1 (centres undefined)	-4	-4	2.1*	3	-13
COc1ccc(CCNC(=O)C(=O)NCc2ccc(Cl)cc2)cc1OC	-27	.	.	.	.
O=C(CSc1ncn[nH]1)N(C1CCCCC1)C1CCCCC1	19	13	2*	.	-22
COc1ccc(S(=O)(=O)NCc2ccccn2)c(Cl)c1Cl	0	13	2.1*	4	-43
Cc1nc(S(=O)(=O)NC2CCCCC2)c(C#N)c(C)c1Cl	-2	10	0.8	6	-22
Cc1ccc(S(=O)(=O)NCc2nc3ccccc3[nH]2)cc1	-12	1	2.3*	2	-14
COc1ccc(C(=O)c2cn[nH]c2-c2cc(Cl)ccc2O)cc1	16	-7	2.2*	4	-7
CCC(C)C(NC(=O)C1CCC(C)CC1)C(=O)NCc1ccccn1 (centres undefined)	-9	-1	1	16	-9
COc1ccc(-c2nc(-c3ccccc3)c(-c3cccs3)[nH]2)cc1OC	11	-12	2*	.	-14
Cc1cc(C)c2c(n1)sc1c(N3CCOCC3)ncnc12	-12	61*	.	-33	11
O=C(Cn1cccc1C(=O)c1ccccc1)NCCCN1CCOCC1	.	0	1.2	10	0
O=C(c1ccc(Cl)cc1)N1CCCC(c2ccccc2)=N1	100*	16	0.9	15	1
O=c1n(Cc2ccccc2F)c2ccccc2n1Cc1ccccc1F	-4	-14	.	31*	-13
O=C(O)c1c[nH]c2ccc(S(=O)(=O)N3CCOCC3)cc12	.	55*	1	24	-8
COc1ccccc1C(=O)NCCN1CCN(C(=O)c2ccccc2OC)CC1	100*	13	1.4	18	41
O=C(CN1C(=O)CCC1=O)Nc1nc(-c2nc3ccccc3s2)cs1	19	.	.	.	.
O=c1/c(=C/c2ccco2)sc2nc(-c3ccccc3Br)nn12	26	.	2.2*	.	.
O=C(O)c1ccccc1C(=O)N1CCN(c2cccc(Cl)c2)CC1	11	7	.	10	-21
CCN(CC(=O)N1CCCCCC1)S(=O)(=O)c1ccc(Cl)cc1	-19	-19	1.1	-6	-14
Cc1ccc(C(=O)N/N=C(\CC(C)C)c2ccccc2)cc1	4	.	.	.	.
COc1cccc(C(=O)NC2CCN(CC(=O)NCc3ccccc3OC)CC2)c1	5	-6	1.4	-18	-5
Cc1ccc(-c2nnc3ccc(SCC(=O)Nc4cc(C)on4)nn23)cc1	-12	5	0.8	66*	24
CCN(CC)S(=O)(=O)c1ccc(NC(=O)C(C)N(c2ccc(OC)cc2)S(C)(=O)=O)cc1 (centres undefined)	7	?	1.9	?	100*
O=C(COC(=O)C1=COCCO1)NCc1ccc(Cl)cc1	-16	.	.	.	.
SMILES	E-sel TNF inh	VCAM1 TNFa inh	PLAP act	cytoskel mod	TNFa cytotox
CCOc1ccc2nc(NC(=O)C(NS(=O)(=O)c3cccc4nsnc34)C(C)C)sc2c1 (centres undefined)	.	18	2.4*	1	-10
COc1cc(CN2CCCC(CO)(Cc3ccccc3C)C2)cc2c1OCO2 (centres undefined)	9	.	.	.	.
COCCN(C(=O)Cc1cccs1)C(C(=O)NCc1ccc(OC)cc1)c1ccc(C(C)C)cc1 (centres undefined)	.	.	2.6*	.	.
CCc1nnc(NS(=O)(=O)c2ccc(NC(=S)NC(=O)/C=C/c3ccc(C(C)C)cc3)cc2)s1	-14	0	1.4	1	-31
C=CCNC(=O)c1nn2cccnc2c1Cl	-40	?	0.8	?	92*
CC1CCN(CCc2nc3cc(NC(=O)NC4CCCCC4)ccc3n2C)CC1	0	6	2*	-7	-16
O=C(Nc1nnc(SCc2ccccc2)s1)c1cccc([N+](=O)[O-])c1	64*	.	.	.	.
O=C1C2C3c4ccccc4C(c4ccccc43)C2C(=O)N1Cc1ccccn1 (centres undefined)	15	.	.	.	.
Cc1c(C(=O)N/N=C/c2cccs2)nc2ccccn12	7	.	.	.	.
COC(=O)CCC(=O)Nc1ccc(Br)cc1	-7	7	1	-2	-33
O=S(=O)(C/C(=C/CO)S(=O)(=O)c1ccccc1)c1ccccc1	100*	86*	1.1	-2	30
Cc1ccc(S(=O)(=O)N2CCN(CC(=O)NC(=O)NCc3ccccc3)CC2)cc1C	-21	16	0.8	0	-15

Screens deposited in PubChem BioAssay by several laboratories.
